This is a sample that favours compounds with a hit; in the whole collection about 9% have one here.
HttQ103 aggreg = reduces HttQ103-GFP aggregates in PC12 cells. PC12 HttQ103-GFP aggregates, Acumen cytometry, 40 h. Potency, µM (top dose mostly 46.1 µM), usual class: inhibitors. 220,000 compounds, 1.1% hits; note: nearly all actives have a fitted effect of over 60% in size
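Steps: seed 1500 PC12 HTTQ103-GFP cells/well; add tebufenozide, 100 nM final; add compound titration; add ATPLite reagent; quantify GFP aggregates by laser scanning cytometry.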
HTT ATP protect = Huntington cell model cytoprotection by ATP luminescence; 230,000 compounds, 0.14% hits; PC12 HTT-Q103 induced, cytoprotection, ATP luminescence, 40 h; AID 1471; Potency, µM (series often up to 56.4 µM), hits mostly activators; note: nearly all actives have a fitted effect of over 45% in size
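ATP quantification (ATPlite) reports survival of PC12 cells in which tebufenozide, 100 nM final, switches on Htt exon 1 with 103 glutamines linked to GFP; compounds are titrated.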
Lamin A splicing = changes lamin A minigene splicing in HeLa cells. 200,000 compounds, 0.01% hits. AID 1487. HeLa LMNA splicing GFP/RFP minigene ratio, 48 h. Potency, µM (top dose mostly 46.1 µM), usual class: inhibitors; active = well fitted inhibition curve with a large enough effect in the signal ratio, with a control signal flat, not every such curve was filed as active; inconclusive = small, poorly fitted or top-dose-only effect, or effect the other way, or a change in a side signal; the % refers to the signal ratio
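Read-out is the ratio of GFP to DsRed2 object intensity, acquired by 488 nm laser-scanning cytometry on HeLa lamin A-EGFP minigene reporter cells. Compound incubation 48 hrs at 37 °C in Opti-MEM with 2% FBS; DMSO 0.5% final.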
ALDH1A1 inh = blocks purified human ALDH1A1 activity; 220,000 compounds, 7.3% hits; Potency, µM (highest dose often 75.3 µM), most hits filed as inhibitors; Purified ALDH1A1, NADH fluorescence, propionaldehyde substrate; P00352; active = well fitted inhibition curve with a large enough effect, not every such curve was filed as active; inconclusive = small, poorly fitted or top-dose-only effect, or another doubt; inactive = no such curve, though single readings can be large or run the other way
Target sequence (P00352 whole entry, looked up): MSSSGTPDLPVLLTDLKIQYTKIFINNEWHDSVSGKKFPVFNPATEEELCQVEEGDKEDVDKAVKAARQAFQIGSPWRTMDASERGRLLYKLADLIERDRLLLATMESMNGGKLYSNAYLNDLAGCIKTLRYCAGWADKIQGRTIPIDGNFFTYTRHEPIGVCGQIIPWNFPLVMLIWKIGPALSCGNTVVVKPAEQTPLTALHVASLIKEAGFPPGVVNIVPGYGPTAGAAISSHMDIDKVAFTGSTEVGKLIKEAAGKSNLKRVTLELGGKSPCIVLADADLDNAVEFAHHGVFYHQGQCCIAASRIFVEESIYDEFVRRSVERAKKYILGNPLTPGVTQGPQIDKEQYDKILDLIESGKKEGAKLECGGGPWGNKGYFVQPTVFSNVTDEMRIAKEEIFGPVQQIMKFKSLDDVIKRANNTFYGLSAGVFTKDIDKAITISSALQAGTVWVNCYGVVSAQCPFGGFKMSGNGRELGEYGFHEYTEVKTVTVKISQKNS
HPGD block = blocks human HPGD enzyme activity | P15428 | purified HPGD, NADH fluorescence kinetic, PGE2 substrate | Potency, µM, usual class: inhibitors | 150,000 compounds, 4.3% hits | AID 894; active = well fitted inhibition curve with a large enough effect, not every such curve was filed as active; inconclusive = small, poorly fitted or top-dose-only effect, or another doubt; inactive = no such curve, though single readings can be large or run the other way
Target sequence (P15428 whole entry, looked up): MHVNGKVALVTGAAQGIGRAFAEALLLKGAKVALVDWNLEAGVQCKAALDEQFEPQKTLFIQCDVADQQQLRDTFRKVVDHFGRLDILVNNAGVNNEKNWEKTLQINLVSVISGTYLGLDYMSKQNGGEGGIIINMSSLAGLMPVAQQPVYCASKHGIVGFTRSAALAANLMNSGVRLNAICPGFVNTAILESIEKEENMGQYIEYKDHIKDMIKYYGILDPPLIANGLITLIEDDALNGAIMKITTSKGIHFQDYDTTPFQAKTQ
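20 nM HPGD preincubated 15 min at room temperature with compound in 50 mM Tris-HCl pH 8, 0.01% Tween 20. Started with 1 mM NAD+ and 30 uM prostaglandin E2; NADH fluorescence (360/450 nm) read 5 times over 30-s intervals, last minus first.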
KinaseGlo FLuc = blocks Kinase-Glo luciferase, a counter-screen artifact; Q27757; 200,000 compounds, 0.28% hits; Potency, µM (series often up to 38.3 µM), hits mostly inhibitors; Kinase-Glo luciferase, ATP luminescence, 8 min; AID 1379; note: nearly all actives have a fitted effect of over 60% in size
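Substrate mix (final 50 mM imidazole pH 7.2, 50 mM KCl, 7 mM MgCl2, 10 uM ATP, 0.01% Tween 20, 0.05% BSA) plus pin-tool compound, then Kinase-Glo detection mix; 8 min ambient, luminescence read.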
Numbers stand for hits; i = inactive; ? = inconclusive; nt = no result shown; [ ] = remark or other dose. Unless noted, calls come from the whole dose curve; as a rule, active = well fitted curve in the direction sought with a large enough effect; inconclusive = small, poorly fitted or top-dose-only effect, or another doubt; inactive = no such curve, though single readings can be large; an effect the other way counts as inactive or inconclusive.

SMILES	HttQ103 aggreg	HTT ATP protect	Lamin A splicing	ALDH1A1 inh	HPGD block	KinaseGlo FLuc
COC(=O)C1C(=O)c2c([nH]c(C(=O)OC3CCCCC3)c2C)CC1C (configuration not stated)	i	i[10 µM]	i	i	i	i
O=[N+]([O-])c1ccc(N2CCCCCC2)c([N+](=O)[O-])c1	i	i[10 µM]	i	i	i	i
O=C(NC(NC(=S)Nc1cc(Cl)ccc1Cl)C(Cl)(Cl)Cl)c1ccco1 (configuration not stated)	?	i	?	8.91µM	i	i
Cc1ccccc1Nc1nc(N)c2ccccc2n1	i[9.22 µM]	i[10 µM]	?	i	nt	13µM
CSc1ccc(S(=O)(=O)Nc2ccc(OCC(=O)N3CCOCC3)cc2)cc1	?	i	i	13µM	nt	i
COc1cccc(C2=NOC(C(=O)Nc3ccc(OC)c(OC)c3)C2)c1 (configuration not stated)	i	i	i	i	i	i
O=c1oc2ccccc2c(N2CCCC2)c1CN1CCCC1	i	i	?	14.1µM	i	i
NC(=O)NNc1ccccc1	i	?	nt	i	i	i
CCCN1CCN(C(c2cc3cc4c(cc3[nH]c2=O)OCO4)c2nnnn2C(C)(C)C)CC1 (configuration not stated)	i	i	i	?	?	i
CN1CCN(CCC2Oc3cc([N+](=O)[O-])ccc3NC2=O)CC1 (configuration not stated)	i	i	nt	?	nt	i
CCOc1ccc(S(=O)(=O)Nc2nc3ccc(OC)cc3s2)cc1	i	i	i	i	i	i
CC(c1ccncn1)N(C)Cc1nc(-c2ccc(C(F)(F)F)cc2)no1 (configuration not stated)	i	i	nt	i	nt	i
O=C(c1ccccc1)c1ccc(N2CCOCC2)c(F)c1	i	i	i	i	25µM	i
CCn1c(N)c(C(=O)NCCCOC)sc1=S	i	i	i	3.2µM	14µM	i
Cc1nnc2n1N=CC=C(c1ccccc1)S2	nt	16µM	?	i	i	i
CCN(CC)c1ccc(NC(=O)c2ccccc2Br)cc1S(=O)(=O)Nc1ccccc1OC	i	i[10 µM]	?	1.58µM	2.24µM	i
Cc1cc(-c2n[nH]c(=S)n2/N=C/c2ccc(C)s2)n[nH]1	i	i[10 µM]	i	i	25µM	i
O=C(COc1ccc(Cl)cc1Cl)OCC(=O)N1CCCc2ccccc21	i	i[10 µM]	i	i	i	i
C/C(=N\Nc1cccc2cccnc12)c1ccc(N)cc1	i	i	i	8.91µM	nt	i
O=C(Cn1[nH]c(=O)c2ccccc2c1=O)Nc1ccc(-c2nnc3n2CCCCC3)cc1	i	i	i	14µM	3.5µM	i
CCOC(=O)c1cnc2nc(C)[nH]n2c1=O	i	i	i	i	i	i
O=C(/C=C/N1CCN(Cc2ccccc2)CC1)C(F)(F)F	i[9.22 µM]	i	i	i	nt	i
O=S(=O)(NCc1cn2ccccc2n1)c1cccs1	i[9.22 µM]	i[10 µM]	nt	nt	nt	nt
C/C(=N\NC(=O)C1(C)CC1(Br)Br)c1ccc(NC(=O)c2ccc(C)o2)cc1 (configuration not stated)	i	i[10 µM]	i	i	18µM	i
Cc1ccc(-n2nnnc2Sc2ccc(S(=O)(=O)NCCN(C)C)cc2[N+](=O)[O-])cc1	22µM	i[10 µM]	?	?	i	i
SMILES	HttQ103 aggreg	HTT ATP protect	Lamin A splicing	ALDH1A1 inh	HPGD block	KinaseGlo FLuc
CCOc1nc(OCC)nc(N2CCC(C)CC2)n1	i	i[10 µM]	i	10µM	i	i
Cc1cc(Cl)c(S(=O)(=O)N2CCSCC2)cc1OCC(=O)NC1CCCCC1	i[9.22 µM]	i	?	7.94µM	i	i
CNC(=O)c1ccc(OC2CSC2)cc1	i	i	i	i	i	i
COCCCNS(=O)(=O)c1ccc(OC)c(Cl)c1Cl	i	i	i	10µM	i	i
COc1ccc(NC(=O)CCS(=O)(=O)c2cccc3nonc23)c(OC)c1	i	i	i	?	i	i
CCCNC(=O)c1ccc2c(c1)ncn2-c1ccccc1OC	i	i[1.9 µM]	i	i	18µM	i
Cc1cc(=O)n(C)c2ccccc12	i[9.22 µM]	i[1.9 µM]	nt	i	nt	i
O=C(COC(=O)c1ccc2c(c1)OCCO2)Nc1cccc(S(=O)(=O)N2CCOCC2)c1	i	i	i	i	nt	i
Cc1nc(NS(=O)(=O)c2ccc(Br)cc2)c2c3c(sc2n1)CCC3	?	i	i	13µM	i	i
Cc1cc(=O)[nH]c(-n2[nH]c(C)cc2=O)n1	i	i	i	i	i	i
CCC(O)CNC(=O)NC(=C(Cl)Cl)c1ccc(C)c(F)c1 (configuration not stated)	?	i[1.9 µM]	?	3.5µM	i	i
CCC(CC)NCc1ccc2c(c1)c1ccccc1n2CC	i[9.22 µM]	i[10 µM]	nt	20µM	nt	i
CSc1ccc(CNc2ncc(-c3ccccc3)n2C)cc1	nt	nt	i	nt	nt	nt
O=C(NCC(=O)N(Cc1ccco1)C(C(=O)NC1CCCCC1)c1cccnc1)c1ccco1 (configuration not stated)	i	i	i	i	i	i
O=C(Nc1ccc(Cl)cc1)[C@@H]1[C@@H]2C(=O)N(c3ccc(Cl)cc3Cl)C(=O)[C@@H]2[C@H]2C=CC=NN21	i	i	i	22.4µM	28.2µM	i
Cc1cc(=O)n(CC(C)O)c(O)c1C#N (configuration not stated)	i	i[10 µM]	i	?	i	i
Cn1cccc1/C=N/N1CCN(c2ccccc2)CC1	i	i[10 µM]	i	14.1µM	nt	i
CN1/C(=C\C(=O)COC(=O)Cn2nnc(-c3ccccc3)n2)C(C)(C)c2ccccc21	11.2µM	i	i	i	?	i
COc1cccc(/C=N/n2cnc3cc(C)c(C)cc32)c1OC	i[9.22 µM]	i[10 µM]	nt	nt	nt	nt
N=C1SC(CC(=O)Nc2ccc([N+](=O)[O-])cc2)C(=O)N1c1ccccc1 (configuration not stated)	i[9.22 µM]	i[10 µM]	nt	?	nt	nt
O=C(COC(=O)C1CC(O)CN1S(=O)(=O)c1ccc(Cl)cc1)c1ccccc1Cl (configuration not stated)	i	i[0.074 µM]	i	18µM	i	i
COc1ccc(C2=N[C@H](c3ccccc3)CO2)cc1	nt	i	nt	?	i	i
S=c1[nH]nc(CCc2ccccc2)n1-c1ccccc1	i	i[10 µM]	i	?	16µM	i
Cc1nc(Sc2ccc(Cl)cc2)c(C#N)c(C)c1[N+](=O)[O-]	i[9.22 µM]	i[10 µM]	nt	i	nt	nt
O=C(CSc1ccccc1Cl)N1CCC(c2nc3ccccc3s2)CC1	?	i	?	13µM	i	i
COc1cccc(C(=O)NCC(=O)OCC(=O)Nc2ncc(Cl)cc2Cl)c1	i	i	i[9.22 µM]	i	nt	i
Cc1cccc(NC(=S)NCc2cccs2)c1C	i	?	i	?	i	i
COC(=O)c1c(NC(=O)c2cccc([N+](=O)[O-])c2)sc(C(N)=O)c1C	?	?	?	7.9µM	nt	i
CCCCCOC(=O)c1[nH]c2c(c1C)C(=O)CC(c1ccco1)C2 (configuration not stated)	i	i	?	28.2µM	i	i
